# Among all 4,400 compounds or so, about 390 (8.9%) showed an effect of 50% or more. Many of the other results were omitted from the sample, so strong results are more common in it than they were.
# Test system: Trypanosoma brucei
# Experiment: DNDI: Inhibition of Human African Trypanosomiasis, SBRI 427, in vitro at 2 ug.mL-1
# Format: functional
row,SMILES,% inhibition [%]
1,CCN(CC)CCN(C)Cc1coc(-c2cccs2)n1,4
2,COc1ccc(Oc2ncccc2/C(=N/O)NC(C)C)cc1,4
3,Brc1ccccc1-c1nc(CNC2CCc3ccccc32)co1 (configuration not stated),7
4,CC(C)(C)COc1ncccc1/C(=N/O)N1CCCc2ccccc21,100
5,CCCN(Cc1coc(-c2cc(OC)c(OC)c(OC)c2)n1)c1ccccc1,1
6,Cc1ccc(/C(=N/O)N2CCCCCC2)c(Oc2cccc(C(C)C)c2)n1,14
7,COc1ccc(CNCc2coc(-c3ccc(F)cc3)n2)cc1OC,-5
8,Cc1ccc(/C(=N/O)N2CCSC2)c(Oc2ccc3oc4ccccc4c3c2)n1,14
9,COc1ccc(Oc2ncccc2/C(=N/O)N2C(C)CCC2C)cc1 (configuration not stated),-10
10,O/N=C(\NC1CCC1)c1ccc(Oc2c(F)c(F)cc(F)c2F)nc1,100
11,CCN(CC)CCNCc1coc(-c2cccc(C)c2)n1,26
12,COC(=O)C1CCN(/C(=N\O)c2ccc(Oc3ccc(C)cc3C)nc2)CC1,11
13,Cc1cc(C)n(/C(=N\O)c2ccnc(Oc3cc(Cl)ccc3Cl)c2)n1,16
14,Cc1ccc(-c2nc(CNC(C)CC(C)C)co2)cc1 (configuration not stated),4
15,CCN(CCN(C)C)Cc1coc(-c2ccc(C(C)(C)C)cc2)n1,99
16,C=CCc1ccc(Oc2nc(C)ccc2/C(=N/O)N2CCSCC2)c(OC)c1,48
17,CCOc1cccc(-c2nc(CNCCc3cccc(OC)c3)co2)c1,8
18,O/N=C(/c1ccc(Oc2cccc3cccnc23)nc1)N1CCC2CCCCC2C1 (configuration not stated),58
19,CC(C)(C)CNCc1coc(-c2ccc(C(C)(C)C)cc2)n1,99
20,O/N=C(\NCc1cccnc1)c1cccnc1Oc1ccc(F)cc1,2
21,O/N=C(\Nc1ccccc1)c1cccnc1Oc1ccccc1F,2
22,Cc1ccc(Oc2nc(C)ccc2/C(=N/O)NC2CCCC2)c(C)c1,25

row,SMILES,% inhibition [%]
1,CCOc1ccc(Oc2cc(/C(=N/O)NCc3ccc(C)o3)ccn2)cc1,24
2,COc1ccc(-c2nc(CNC(C)c3cccc4ccccc34)co2)cc1 (configuration not stated),13
3,Nc1cc(-c2ccccc2)n(Cc2coc(-c3ccc(OC(F)(F)F)cc3)n2)n1,-3
4,CC(C)(C)c1ccc(-c2nc(CNC3CCN(Cc4ccccc4)C3)co2)cc1 (configuration not stated),55
5,COC[C@H]1CCCN1Cc1coc(-c2ccc(C)cc2)n1,-9
6,COc1cc(CNCc2coc(-c3cccs3)n2)cc(OC)c1,-7
7,COCCN(CCOC)Cc1coc(-c2ccc(C)cc2)n1,28
8,CCOc1ccc(-c2nc(CNCCCN(C)c3ccccc3)co2)cc1,42
9,Cc1cc(C)n(/C(=N\O)c2ccnc(Oc3cccc4c3CCCC4)c2)n1,57
10,CCOc1ccccc1Oc1ncccc1/C(=N\O)NCc1ccncc1,0
11,Cc1ccc(-c2nc(CNc3cc[nH]n3)co2)cc1,10
12,C=CCN(C)Cc1coc(-c2cccc(OC)c2)n1,27
13,CC1CC(C)CN(Cc2coc(-c3ccc(Br)cc3)n2)C1 (configuration not stated),-5
14,CCOc1cccc(-c2nc(Cn3cc(C)nc3CC)co2)c1,7
15,Cc1nccn1/C(=N\O)c1ccnc(Oc2ccc(Cl)cc2)c1,5
16,Cc1ccccc1-c1nc(CN(Cc2ccccc2)C(C)C)co1,7
17,O/N=C(\NC1CCC1)c1ccnc(Oc2cc(Cl)ccc2Cl)c1,95
18,Cc1ccc(/C(=N/O)N2C(C)C=CC2C)c(Oc2ccc(F)c(Cl)c2)n1 (configuration not stated),8
19,Fc1ccc(-c2nc(CNCCN3CCCC3)co2)cc1,1
20,Cc1ccc(Oc2cc(/C(=N/O)N3CC(C)CC(C)C3)ccn2)c(C)c1 (configuration not stated),22
21,Clc1ccccc1-c1nc(CN2CCN(c3ncccn3)CC2)co1,-3
22,CCC(CC)N/C(=N\O)c1ccc(C)nc1Oc1ccc(F)cc1,24

row,SMILES,% inhibition [%]
1,CCN(/C(=N\O)c1ccnc(Oc2ccc(Cl)cc2)c1)C(C)C,74
2,CCOc1ccccc1-c1nc(CN2CCN(c3cccc(OC)c3)CC2)co1,-3
3,CCOc1ccccc1-c1nc(CN2CCN(c3cccc(C)c3)C(C)C2)co1 (configuration not stated),-6
4,COCCN(Cc1coc(-c2ccccc2C)n1)C(C)(C)C,2
5,COc1ccc(-c2nc(CNC(C)c3ccccc3)co2)cc1 (configuration not stated),3
6,CCOc1ccc(-c2nc(CN3CCc4cc(OC)c(OC)cc4C3C(C)C)co2)cc1 (configuration not stated),15
7,Cc1ccc(/C(=N/O)N2CCN(c3ccc(F)cc3)CC2)c(OCc2ccccc2F)n1,7
8,Cc1ccc(-c2nc(CNCC(C)(C)CN(C)C)co2)cc1,10
9,CCCN(Cc1coc(-c2ccccc2Cl)n1)C(C)CC (configuration not stated),-11
10,O/N=C(\NCc1ccccc1F)c1ccc(Oc2ccc(Cl)cc2)nc1,-6
11,CCOc1ccc(-c2nc(CNC3C[C@H]4C[C@@H]([C@@H]3C)C4(C)C)co2)cc1 (some centres not stated),-5
12,COc1ccc(Oc2nc(C)ccc2/C(=N/O)N2CCCc3ccccc32)cc1,11
13,CCN(Cc1coc(-c2cccc(OC)c2)n1)c1cccc(C)c1,-18
14,Cc1ccc(/C(=N/O)NCC(C)(C)C)c(OCc2cccc(F)c2)n1,96
15,Cc1ccc(-c2nc(CNC3CCCCCCC3)co2)cc1,71
16,O/N=C(\NC1CCCC1)c1ccnc(Oc2ccc(F)c(Cl)c2)c1,96
17,Cc1ccc(/C(=N/O)NC2CC(C)CC(C)(C)C2)c(OCC(C)C)n1 (configuration not stated),97
18,CCN(CC)c1cccc(Oc2ncccc2/C(=N/O)NCC2CC2)c1,6
19,N/C(=N\O)c1ccc(Oc2cccc3c2CCCC3)nc1,19
20,CN(/C(=N\O)c1cccnc1Oc1ccc(F)cc1Cl)C1CCCCC1,7
21,O/N=C(/c1ccnc(Oc2cc(Cl)ccc2Cl)c1)N1CCC=N1,32
22,COc1cccc(-c2nc(CN3CCCCCCC3)co2)c1,31

row,SMILES,% inhibition [%]
1,Brc1ccc(-c2nc(CNC3CCN(Cc4ccccc4)C3)co2)cc1 (configuration not stated),2
2,COCC(C)NCc1coc(-c2ccccc2Cl)n1 (configuration not stated),-6
3,CN(Cc1ccco1)/C(=N\O)c1cccnc1OCc1ccccc1F,5
4,CC(C)c1ccc(Oc2ncccc2/C(=N/O)NCc2c(F)cccc2F)cc1,100
5,CCCCN(C)Cc1coc(-c2ccc(OC)cc2)n1,9
6,FC(F)(F)c1ccc(-c2nc(CNc3cc[nH]n3)co2)cc1,40
7,Cc1ccc(/C(=N/O)NCC2CC2)c(Oc2cccc3c2CCCC3)n1,-5
8,CCCCN(Cc1coc(-c2ccccc2Cl)n1)c1ccccc1,10
9,O/N=C(\NC1CCCC1)c1cccnc1OCc1ccccc1,53
10,Cc1ccc(-c2nc(CN(Cc3ccccn3)Cc3ccccn3)co2)cc1,83
11,COc1ccc(-c2nc(CN3CCN(C(=O)C4CCCO4)CC3)co2)cc1 (configuration not stated),9
12,Cc1cccc(CNCc2coc(-c3ccccc3Br)n2)c1,-1
13,CC1CCN(/C(=N\O)c2ccc(Oc3c(F)c(F)cc(F)c3F)nc2)CC1,9
14,Cc1cc(C)cc(CN/C(=N\O)c2cccnc2Oc2ccc3ccccc3c2)c1,70
15,COc1cc(-c2nc(CNC[C@@H]3CC[C@H]4C[C@@H]3C4(C)C)co2)cc(OC)c1OC,11
16,Fc1cccc(-c2nc(CN3CCN(c4ncccn4)CC3)co2)c1,6
17,O/N=C(\NC1CCc2ccccc21)c1ccc(Oc2ccc3oc4ccccc4c3c2)nc1 (configuration not stated),19
18,CCOc1ccccc1CN/C(=N\O)c1ccc(Oc2ccc(C)cc2OC)nc1,25
19,COc1cccc(CN/C(=N\O)c2ccnc(Oc3cc(Cl)ccc3Cl)c2)c1,11
20,c1ccc(-c2cn(Cc3coc(-c4cccc5ccccc45)n3)cn2)cc1,-1
21,Cc1cccc(-c2nc(CNC34C[C@H]5C[C@@H](C3)C[C@@H](C4)C5)co2)c1,35
22,CC(C)c1ccc(Oc2ncccc2/C(=N/O)N2CCC=N2)cc1,-4

row,SMILES,% inhibition [%]
1,COc1ccc(CN/C(=N\O)c2ccc(C)nc2Oc2ccc(F)cc2)cc1,30
2,CCCCN(CCC#N)Cc1coc(-c2ccc(O)cc2)n1,-26
3,CCOc1ccccc1-c1nc(CN(C)c2ccc(C)cc2)co1,-15
4,Cc1ccc(Oc2cc(/C(=N/O)NCC(C)(C)C)ccn2)c(C)c1,96
5,CC1CCCCN1CCCNCc1coc(-c2ccc(Cl)cc2Cl)n1 (configuration not stated),99
6,COc1cccc(-c2nc(CN3CCN(c4ccccc4)CC3)co2)c1,15
7,CC(C)c1ccc(COc2ncccc2/C(=N/O)NC2CCCC2)cc1,21
8,CC(C)COc1ncccc1/C(=N/O)NCC(C)(C)C,95
9,CCN(CC)Cc1coc(-c2ccc(C)cc2)n1,1
10,CCC(CC)N/C(=N\O)c1ccc(Oc2c(F)c(F)cc(F)c2F)nc1,19
11,CCc1ccc(Oc2ccc(/C(N)=N/O)cn2)cc1,20
12,Oc1ccc(-c2nc(CNC34C[C@H]5C[C@@H](C3)C[C@@H](C4)C5)co2)cc1,23
13,CSc1ccc(Oc2ccc(/C(=N/O)NC3CCC(C)CC3)cn2)cc1 (configuration not stated),81
14,CCOc1ccccc1-c1nc(CN(C)Cc2cccc3ccccc23)co1,15
15,Cc1cccc(Oc2ccc(/C(=N/O)N(C)C3CCCCC3)cn2)c1,4
16,CCN(CCC#N)Cc1coc(-c2cccc3ccccc23)n1,10
17,COCCN(/C(=N\O)c1ccnc(Oc2ccc(Cl)cc2)c1)C(C)C,28
18,COc1cc(-c2nc(CN3CCCCC3C)co2)cc(OC)c1OC (configuration not stated),-4
19,O/N=C(\NCc1c(F)cccc1F)c1cccnc1Oc1ccccc1,98

# Source: ChEMBL document CHEMBL1857833, “Screening and optimization of specific chemical series against human African Trypanosomiasis (HAT)”
